# The list is not random: actives were taken first. Their share in the collection is about 14%.
# LmPK inhibitor = qHTS Assay for Inhibitors of Leishmania Mexicana Pyruvate Kinase (LmPK); Q27686; purified LmPK, Kinase-Glo ATP luminescence, 1 h; Potency, µM (titrated, usually from 57.5 µM), inactives show at the top dose activity change, negative = inhibition, most hits filed as inhibitors; hit rate 0.37% among 290,000; also: potency is read from the fitted curve at half-maximal effect; % is scaled to controls: 0 for no effect and ±100 for the full control effect
# Target sequence (Q27686 whole entry, looked up): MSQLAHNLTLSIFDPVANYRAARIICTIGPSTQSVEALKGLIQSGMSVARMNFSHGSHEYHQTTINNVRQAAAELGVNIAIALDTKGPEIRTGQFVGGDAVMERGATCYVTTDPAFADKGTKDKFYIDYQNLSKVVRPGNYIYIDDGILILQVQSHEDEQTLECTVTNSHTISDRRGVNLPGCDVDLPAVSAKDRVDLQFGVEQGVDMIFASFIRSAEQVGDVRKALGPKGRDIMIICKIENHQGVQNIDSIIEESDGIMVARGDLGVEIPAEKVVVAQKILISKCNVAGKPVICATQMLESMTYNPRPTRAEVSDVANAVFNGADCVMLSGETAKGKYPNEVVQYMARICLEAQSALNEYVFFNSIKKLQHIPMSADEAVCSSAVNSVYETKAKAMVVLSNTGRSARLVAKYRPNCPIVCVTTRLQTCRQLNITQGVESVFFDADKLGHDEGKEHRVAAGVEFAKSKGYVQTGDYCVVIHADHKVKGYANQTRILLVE
#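 Purified LmPK (0.1 nM) with 0.5 mM PEP and 0.1 mM ADP in imidazole buffer pH 7.2 with MgCl2/KCl, 1 h at room temperature. ATP formed was read by luciferase luminescence and normalized to no-enzyme and uninhibited controls.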
# Shiga inhibitor = A qHTS for Small Molecule Inhibitors of Shiga Toxin; Vero cells, Shiga toxin protein synthesis inhibition reporter; inhibition, % at 38.7 µM; hit rate 9.2% among 290,000; in the data active = inhibition mostly above about 28%, no sharp cut-off; inactive = mostly below about 43%; also: 0% is about no effect
# NS1 inh = qHTS Assay for Inhibitors of Influenza NS1 Protein Function; Potency, µM (titrated, usually from 46.1 µM), for inactives: at the top dose activity, positive = more growth; hit rate 0.4% among 270,000; AID 2326, 2010; calls by dose curve; also: potency is read from the fitted curve at half-maximal effect; actives are rising curves; nearly all actives have a fitted effect of over 50% in size
#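 Read-out: OD600 growth recovery of NS1-expressing budding yeast. Cells grown overnight at 30C in -URA glucose medium, washed, resuspended and diluted 1:100 in 2% galactose assay medium, pH 6.0. Same strain lacking NS1 served as positive control.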
# Cycloheximide cs = Cycloheximide Counterscreen for Small Molecule Inhibitors of Shiga Toxin | cell reporter, cycloheximide protein synthesis inhibition counterscreen | max response, % | AID 2314, 2010 | hit rate 12% among 300,000; in the data active = max response mostly above about 13%, no sharp cut-off; inactive = mostly below about 14%; also: read at 38.3 µM for the half of the compounds with a filed dose; 0% is about no effect
# FBPA Giardia inh = qHTS Assay for Inhibitors of Fructose-1,6-bisphosphate Aldolase from Giardia Lamblia; hit rate 0.71% among 290,000; Potency, µM (doses to about 59.6 µM), for inactives: at the top dose activity, negative = inhibition, most hits filed as inhibitors; purified Giardia FBPA; also: potency is read from the fitted curve at half-maximal effect; % is scaled to controls: 0 for no effect and ±100 for the full control effect; nearly all actives have a fitted effect of over 55% in size
#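 Giardia FBPA (40 nM reagent) was preincubated 10 min at RT with compound (up to 57.5 uM final), then substrate plus GAPDH/TPI/NAD/arsenate coupling system with diaphorase/resazurin was added; resorufin fluorescence (525/598 nm) was read after 20 min.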
# NS1 inh valid = Assay for Inhibitors of Influenza NS1 Protein Function: Hit Validation; 1,400 tested, under 10 active; activity change, negative = inhibition, % at 32.9 µM; influenza NS1 function cell assay, 15-point titration; shares compounds with NS1 inh; calls by dose curve; also: 0% is about no effect
# Flu PR8 replic = Assay for Inhibitors of Influenza NS1 Protein Function: Influenza virus replication assay in MDCK cells infected with virus A/PR/8/34; shares compounds with NS1 inh; MDCK infected influenza A/PR/8/34, virus titer TCID50; active compounds read low; virus titer (log TCID50), log10 TCID50 at 5 µM; hit rate 30% among 95; AID 504647, 2011; call rule not given here
# Starred values were filed as active, the others as inactive; ? = inconclusive; . = no result shown; [ ] = another dose, or the depositor's remark. Unless noted, calls follow the shape of the dose curve; as a rule, active = well fitted curve in the direction sought with a large enough effect; inconclusive = small, poorly fitted or top-dose-only effect, or another doubt; inactive = no such curve, though single readings can be large; an effect the other way counts as inactive or inconclusive.
SMILES,LmPK inhibitor,Shiga inhibitor,NS1 inh,Cycloheximide cs,FBPA Giardia inh,NS1 inh valid,others
O=C(CCC1COc2ccccc2O1)NCC1COc2ccccc2O1 (centres undefined),5%,3,-45%,1,1%,.,
CCCCC(=O)Nc1ccc(C(=O)Nc2ccc3c(c2)OCO3)cc1,-12%,53,12%,9,-3%,.,
O=S(=O)(c1ccc2nc(-c3ccco3)c(-c3ccco3)nc2c1)N1CCOCC1,-5%,18,1µM*,8,2.5µM*,-19,
CC(=O)c1cccc(NC(=O)Cn2cnc(S(=O)(=O)N3CCCC3)c2)c1,7%,17,3%,-4,-1%,.,
O=C1C=C(O)CC(c2cccs2)C1 (centres undefined),0%,-13,22%,1,3%,.,
Cc1ccc(C(=O)N2CCN(c3ccccn3)CC2)cc1,1%,2,.,-3,5%,.,
COc1cccc(C(C(=O)NCC2CCCO2)N(C(=O)Cn2nnc3ccccc32)c2ccc(NC(C)=O)cc2)c1OC (centres undefined),4%,-7,-16%,-1,14%,.,
Cc1ccc(S(=O)(=O)c2c(C(=O)c3ccccc3)cnc3cc4c(cc23)OCCO4)cc1,6%,19,16µM*,14,-3%,8,
COC(=O)c1ccc(CS(=O)(=O)c2ccccc2C)o1,0%,-2,1µM*,-1,3%,21,
Cc1nc2ccc(-c3nc4ccccc4[nH]3)cc2[nH]1,-28%,60*,?,35*,-5%,-6,
CC(=O)c1ccc(NC(=O)C(C)OC(=O)c2ccc(NS(=O)(=O)c3ccc(F)c(F)c3)cc2)cc1 (centres undefined),6%,-6,11µM*,10,16%,16,
O=C(c1cc2ccccc2oc1=O)N(Cc1ccco1)C1CCS(=O)(=O)C1 (centres undefined),-12%,35,8.9µM*,29*,-6%,-16,
O=C(CN1CCOCC1)Nc1nc(-c2ccc(Cl)cc2)cs1,-3%,17,-7%,17,-6%,.,
CC1Cc2ccccc2N1C(=O)c1ccc2nccnc2c1 (centres undefined),-4%,-17,2%,1,.,.,
COc1ccc(-c2c(C)nc(N)nc2-c2ccc(OCc3ccc(C)cc3)cc2O)cc1OC,4%,4,3.2µM*,9,-5%,2,
Cc1c(C(=O)Nc2nonc2-c2ccc(F)cc2)oc2ccc(F)cc12,4%,3,-13%,15,-13%,.,
Cc1cc(C(=O)COc2cccnc2[N+](=O)[O-])c(C)n1-c1ccccc1F,6%,87*,?,40*,-7%,-9,
O=C(CCCC(=O)N(CC(=O)NC1CCCCC1)c1ccccc1F)Nc1ccccn1,4%,-1,2%,-4,2%,.,
CCCc1nnc(SCC(=O)Nc2cccc(Cl)c2Cl)o1,0%,-5,-54%,-3,-2%,.,
CCOC(=O)c1ccc(NC(=O)c2ccc(NS(C)(=O)=O)cc2)cc1,4%,15,-5%,12,5%,.,
CCOc1cc(/C=N/NC(=O)c2ccc(CN3CCOCC3)cc2)ccc1OC,1%,-10,2%,2,0%,.,
C[C@@H](O)C#C[Si](C)(C)c1ccccc1,.,.,.,.,3%,.,
CC(=O)NCCNc1nc(-c2cccc(C#N)c2)nc2ccccc12,.,.,.,.,-10%,.,
O=C(O)CCC(=O)N1CCc2cc(S(=O)(=O)NC3CCCc4ccccc43)ccc21 (centres undefined),0%,36,3.5µM*,6,?,20,
CCOC(=O)Cc1cc(=O)n(-c2nc3ccccc3s2)[nH]1,-1%,43,10µM*,-2,?,0,
SMILES,LmPK inhibitor,Shiga inhibitor,NS1 inh,Cycloheximide cs,FBPA Giardia inh,NS1 inh valid,others
Cc1nc2ccccn2c1C(=O)NNC(=S)Nc1ccccc1,0%,-1,2%,7,-2%,.,
Cc1ccc(N2CCN(C(=O)N3CCOCC3)CC2)cc1C,-2%,-2,-8%,-2,-22%,.,
COC(=O)Cn1c(CN(C)Cc2ccccc2)nc2c1c(=O)n(C)c(=O)n2C,0%,.,-5%,-2,-7%,.,
CCOC(=O)CCN1C(=O)[C@H]2[C@H]3[C@H](O)[C@H](O)C/C(=N/OCc4ccccc4)[C@@H]3CC[C@@H]2C1=O,.,.,.,.,6%[12.9 µM],.,
CCOc1ccccc1NC(=S)N1CCN(c2nc(-c3ccc(F)cc3)cs2)CC1,-2%,6,13%,9,-5%,.,
CC(C)C[C@@H](CC(=O)N[C@@H](CCCN)CC(=O)N[C@@H]1CCNC[C@H]1C(=O)N[C@H](CC(=O)N[C@@H](CCC(=O)O)CC(=O)O)Cc1c[nH]c2ccccc12)NC(=O)[C@@H]1CNCC[C@H]1N,.,.,.,.,-26%,.,
NNC(=O)CNC(c1ccccc1)c1cc(Br)ccc1NC(=O)c1ccc(Br)cc1 (centres undefined),1%,24,7.1µM*,-3,-3%,26,
Cc1ccc(C)n1-c1ccc2c(c1)COC2=O,-5%,31,21%,-1,-15%,.,
Cc1[nH]c2ccc(F)cc2c(=O)c1SC(F)(F)C(F)C(F)(F)F (centres undefined),3%,-12,-3%,-2,1%,.,
Cc1ccc(-c2nc(CS(=O)(=O)CC(=O)NC3CCCCC3C)c(C)o2)cc1 (centres undefined),1%,-16,3.2µM*,-6,0%,-26,
COc1ccc(C(=O)Cn2ccsc2=NC(C)=O)cc1,-3%,-5,.,7,3%,.,
CCN(CC)C(=O)CSC1=Nc2ccccc2C2=NC(c3ccccc3)C(=O)N12 (centres undefined),-7%,-10,2.8µM*,5,1%,-1,
O=C(Cn1ccc2ccccc2c1=O)NCC(=O)N1CCN(c2ccc(F)cc2)CC1,-2%,-6,-4%,1,0%,.,
O=C(CC1SC(=Nc2cccc3ccccc23)N(Cc2ccccn2)C1=O)Nc1ccccc1Br (centres undefined),0%,2,18%,-3,-9%,.,
